DAX1 inh-1 = NR0B1 (DAX1) inhibition; actives 0.99% (n = 340,000); P51843; inhibition, % at 6.75 µM; HEK293 Gal4-DAX1 luciferase reporter, luminescence;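 active = inhibition above the mean over all tested compounds plus 3 SD, cut at about 4.2% in these data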;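 also: 0% = DAX1-transfected cells with DMSO and 100% = empty-vector control cells with DMSO; inhibition shows as a rise in luminescence from relieved DAX1 repression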
Target sequence (P51843 207-470 limits assumed): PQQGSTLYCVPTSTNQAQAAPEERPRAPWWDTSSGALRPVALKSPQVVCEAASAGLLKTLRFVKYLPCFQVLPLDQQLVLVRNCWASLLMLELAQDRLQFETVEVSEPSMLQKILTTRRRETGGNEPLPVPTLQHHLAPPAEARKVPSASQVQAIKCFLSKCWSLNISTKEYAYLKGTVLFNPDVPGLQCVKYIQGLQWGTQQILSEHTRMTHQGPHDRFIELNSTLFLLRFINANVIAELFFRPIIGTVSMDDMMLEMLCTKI
DAX1 inh-2 = DAX1 (NR0B1) inhibition, primary screen. HEK293T StAR-luciferase reporter, SF-1/DAX-1 repression relief. inhibition, % at 6.8 µM. actives 1.1% (n = 370,000). AID 652010;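 active = inhibition above the mean over all tested compounds plus 3 SD, cut at about 3.6% in these data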;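 also: 0% = DAX-1 cells with DMSO and 100% = cells lacking DAX-1 with DMSO; higher inhibition means more luminescence from relief of DAX-1 repression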
ssDAF-12 act = activators of S. stercoralis DAF-12 nuclear receptor; HEK293 ssDAF-12/GRIP1 lit1-tk-luc reporter, luminescence; % of 3 µM dafachronic acid response; AID 652126; activation, % at 6.8 µM; actives 1% (n = 370,000);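 active = activation above the mean over all tested compounds plus 3 SD, cut at about 0.9% in these data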;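 also: 0% = DMSO-only wells and 100% = 3 µM delta7-dafachronic acid wells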
hcDAF12 agonist = activates DAF-12 receptor from parasite H. contortus | actives 1.4% (n = 370,000) | activation, % at 6.8 µM | HEK293 hcDAF-12 lit1-tk-luc reporter, luminescence; 0% DMSO, 100% Δ7-dafachronic acid;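 active = activation above the mean of all tested compounds plus 3 SD, cut at about 5.5% in these data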;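 also: 100% = response to 3 µM Δ7-dafachronic acid high control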
hgDAF12 agonist = hgDAF-12 agonism, primary luciferase screen; activation, % at 6.8 µM; actives 1.8% (n = 370,000); AID 687014; HEK293 GAL4-hgDAF12 UAS-luciferase reporter, agonist luminescence; normalized to butyrate control;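 active = activation above a cutoff set at the mean of all screened compounds plus 3 SD, cut at about 10% in these data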;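 also: 0% = DMSO wells and 100% = sodium butyrate wells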
* = called active by the depositor; / = no result shown. Compounds with a hit are over-represented: about 4.1% of the library has one in this group of screens.

SMILES	DAX1 inh-1	DAX1 inh-2	ssDAF-12 act	hcDAF12 agonist	hgDAF12 agonist
O=C(COC(=O)c1n[nH]c2ccccc12)Nc1ccccc1	10*	2	0	2	10
COc1cccc(-c2cc(C(=O)N3CCc4ccccc4C3)no2)c1	1	0	-1	1	3
O=C(O)c1ccc2c(c1)N(Cc1ccc(F)cc1)C(=O)c1ccccc1S2	5.0*	1	-2	-2	-2
CNC(=O)NC(=O)COC(=O)CCCOc1ccc(OC)cc1	5.6*	0	-1	-1	0
Cc1ccc2nc(SCC(=O)c3ccc4c(c3)OCO4)[nH]c2c1	0	1	0	-1	3
O=C(c1ccccc1)N1CC[C@H]2[C@H](CCCN2Cc2cc(F)cc(F)c2)C1	/	-1	-2	-2	3
Cn1c(NCc2cccs2)nc2ccccc21	2	1	1.7*	6.1*	8
Cc1cc(N/N=C/c2ccccc2Br)nc2ccccc12	0	0	-1	1	3
Cc1cc(C(=O)N/N=C/c2c(C)nn(-c3ccccc3)c2Cl)n[nH]1	/	0	-1	1	3
COC(=O)[C@]12C[C@H](CC(=O)N3CCCCC3)C(=O)N(Cc3ccc4c(c3)OCO4)C1=C[C@H](C(C)C)O[C@@H]2C1CC1	/	-1	-2	-2	0
S=C(Nc1ccccc1Oc1ccccc1)Nc1cccc(Cl)c1Cl	0	0	1.0*	4	0
CCC[C@H]1[C@@H](NC(=O)c2cccnc2)CC[C@@]23CCCN2C(=O)CCC[C@@H]13	/	/	-2	-1	1
COC(=O)C[C@H]1CC[C@@H]2[C@@H](COc3ccc(NS(=O)(=O)c4ccccc4Cl)cc3C(=O)N2C)O1	/	0	-1	-1	2
CCCN(CCC)CCNC(=O)c1cc2c(=O)n(CC)c3ccccc3c2s1	4.6*	2	0	4	-2
CSCCC(NC(N)=O)C(=O)Nc1cccc(C#N)c1 (stereo not drawn)	5.1*	0	-2	-1	4
Clc1cccc(Nc2nc(-c3ccncc3)nc3ccccc23)c1	0	-1	-2	-2	-3
CS(=O)(=O)Nc1ccc(-c2cnc3cccnn23)cc1	/	-1	-1	1	12*
CCc1cc2c(nc1CC)CCCN2S(=O)(=O)c1ccc(C#N)cc1	/	-2	-2	-2	0
NC(=O)c1ccsc1NC(=O)c1cccs1	0	2	-1	3	4
Cc1cc(C)cc(NC(=O)COC(=O)c2n[nH]c3ccccc23)c1	1	0	-1	1	12*
COc1ccc(N2CCN(CC(=O)Nc3ccc(C)cc3)CC2)cc1	0	0	-1	-2	0
CCCN(CCC)C(=O)Cn1c2ccccc2c2nc(=O)cc(C)n21	-1	1	1.1*	4	-1
S=C(NN=C1C2CC3CC(C2)CC1C3)Nc1ccccc1	0	2	1.2*	6.1*	4
CC(=O)NNc1nc(-c2ccccc2)cs1	0	0	-1	4	1
Cc1ccc(NC(=O)c2ccc(C(=O)c3ccccc3)cc2)nc1	1	3.9*	-1	-1	5
SMILES	DAX1 inh-1	DAX1 inh-2	ssDAF-12 act	hcDAF12 agonist	hgDAF12 agonist
CC(C)[C@H](NC(=O)N1CC(=O)Nc2ccccc21)C(=O)N[C@@H](Cc1ccccc1)C(=O)O	7.0*	2	-2	0	3
COc1ccc(C(=O)Nc2ccc3[nH]ncc3c2)cc1	-4	2	1	3	13*
CCOc1ccc(N2C(=O)C(Cl)=C(Nc3ccccc3O)C2=O)cc1	0	-1	1	5.6*	5
C[C@@H]1CC(=O)NN=C1c1ccc(NN=C(C#N)C#N)cc1	/	-1	-1	-2	0
O=[N+]([O-])c1ccc(C2Nc3cccc4cccc(c34)N2)cc1	1	0	1.6*	3	2
Cn1nc(-c2ccc(Cl)cc2)c2cc(C(=O)N3CCOCC3)sc21	0	-1	0	5	6
CCNC(=S)Nc1cccc(NC(=O)c2ccccc2O)c1	-1	0	-1	1	-1
Cc1cc(C)n(S(=O)(=O)c2ccc3oc(=O)ccc3c2)n1	0	1	0	4	9
Cc1n[nH]c(C)c1S(=O)(=O)NCCc1ccccc1	/	-1	-2	0	1
O=C(N/N=C\c1ccccc1)c1ccccc1-n1cccc1	2	-1	1.2*	4	3
C/C(CC(=O)Nc1cccc(Cl)c1Cl)=N\NC(=O)c1ccccc1Br	2	1	-1	2	3
COC(=O)c1sc(N2C(=O)c3oc4ccccc4c(=O)c3C2c2cccc(O)c2)nc1C (stereo not drawn)	1	0	-1	0	-1
Clc1ccc(/C=N/Nc2ncnc3nc[nH]c23)cc1	4.9*	2	-2	-1	3
O=C(Nc1ccc2c(c1)Cc1ccccc1-2)NC1CCCCN(Cc2cccc(Cl)c2)C1=O (stereo not drawn)	/	1	-1	-1	8
Cc1cc(NS(=O)(=O)c2ccc(NC(=O)/C=C/c3ccc(Br)cc3)cc2)no1	0	4.5*	-1	-1	0
CC(C)(C)c1cc(NC(=O)C2CCCO2)no1 (stereo not drawn)	1	1	1.4*	2	8
CCOC(=O)C1=C(C)N=C2SC(C)C(=O)N2C1c1ccc(OCC)c(OCC)c1 (stereo not drawn)	0	0	-1	-1	-1
CCC(C)[C@H](NC(=O)N1CC(=O)Nc2ccccc21)C(=O)N[C@@H](Cc1c[nH]c2ccccc12)C(=O)O (stereo partly drawn)	4	1	0	5.9*	-2
CC12CCC3c4ccc(OCCCO)c([N+](=O)[O-])c4CCC3C1CCC2=O (stereo not drawn)	/	-1	-1	-2	1
O=C(NCC(=O)N(Cc1cccs1)C(C(=O)NC1CCCC1)c1ccco1)c1cccs1 (stereo not drawn)	0	-1	-2	-1	-4
COc1ccc(-n2c(=S)[nH]c3c(oc4ccccc43)c2=O)cc1	0	0	-1	0	0
CC1CCN(CC(=O)NC2CCCCC2)CC1	4.3*	0	0	-1	-1
O=[N+]([O-])c1ccc(NCc2ccc(Cl)cc2)nc1	-1	-1	-2	-1	6
Cc1ccc(CNC(=O)OC(C)(C)C)c(/C=C/S(=O)(=O)NC2CCCC2)c1	/	-1	-1	0	1
COc1cccc(C(=O)NCCS(=O)(=O)NCCc2ccccc2)c1	1	4.0*	0	3	8
COc1ccccc1OCc1cc(C(=O)N2CCN(C)C(c3ccccc3)C2)no1 (stereo not drawn)	2	4.2*	0	2	7
COc1ccc(-c2cc(-c3ccccc3)c(-c3ccccc3)nn2)cc1	/	1	0	3	5
